The results in this text go back to PubChem BioAssay (NCI).

Each structure is given as a SMILES string. About 83,000 compounds went through this panel and 20% of them were active in at least one assay; those are over-represented in the sample as a whole.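 Step 1: grow cells in 96-well plates. Step 2: add test compound at a single concentration. Step 3: incubate 48 h. Step 4: record percent growth.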 A number with no mark means an inactive call. How the source made its calls: active means growth percent below 10; inactive means the rest.

The experiment has as its system UACC-257 melanoma. Briefly: NCI-60 one-dose screen, 48 h (100 = growth as untreated, 0 = no growth, -100 = all killed). The note with it: 10 µM unless noted.
For `COc1ccc(-c2cc(/C=C/C(=O)c3ccc(OC)c(OC)c3)[nH]n2)cc1`, the growth was 73.9%.

In the case of `C#Cc1cc2c(N)c(C(=O)c3cc(OC)c(OC)c(OC)c3)[nH]c2cc1OC`, the growth was 70.5%.

As to `c1ccc2[nH]c(-c3cc(-c4ccc5c(c4)OCO5)n[nH]3)nc2c1`, the growth was 66.4%.

As to `COc1cc(-c2cc(-c3nc4cc(Cl)c(Cl)cc4[nH]3)[nH]n2)cc(OC)c1OC`, the growth was 88%.

With `Oc1cc(/C=C/c2nc(N3CCOCC3)c3cc(Cl)c(Cl)cc3n2)cc(O)c1O`, the growth was 99.8%.

For the molecule `Cc1cc(Nc2ccc(F)cc2)nc(N2CCN(c3ccnc4cc(Cl)ccc34)CC2)n1`, the growth was 38.3%.

`COc1ccc(-c2cc(/C=C/C(=O)c3ccc(N)cc3)[nH]n2)cc1`: the growth was 58.9%.

As for `OCCNc1nc(Nc2ccc(Cl)c(Cl)c2)nc2ccccc12`, the growth was 57.9%.

`COc1cc(-c2cc(-c3nc4ccccc4[nH]3)[nH]n2)cc(OC)c1OC`: the growth is 44%.

On to `Cc1[c-]onc1C.Cc1[c-]onc1C.[Ag].[Ag].[NH-]S(=O)(=O)c1ccc(N=Nc2cc(N=Nc3ccc(S([NH-])(=O)=O)cc3)c3c(NC(=O)C(Cl)Cl)cccc3c2OC(=O)C(Cl)Cl)cc1`, for which the growth was 78.5%.
